Source: the supplement of paper PMC3724861
Many of the other results were omitted from the sample, so hits are more common in it than they were. The true hit rate is not given.

Each sequence was assayed on T1, Caupolican (Caup) homeodomain DNA-binding domain (assay: PBM E-score (8-mer, recovered from the published 9-mer minima) (E-score (dimensionless, -0.5 to 0.5)); Drosophila protein; higher = stronger relative binding preference, active = 0.31 or more).
T1 sequence: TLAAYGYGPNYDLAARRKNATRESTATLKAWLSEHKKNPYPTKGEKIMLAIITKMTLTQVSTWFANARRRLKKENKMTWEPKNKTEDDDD
Procedure, shortened: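 An enrichment score, with higher meaning stronger, expresses relative binding preference for each short DNA word. The protein used was Caup's homeodomain DNA-binding domain (residues 214-303), produced by in vitro transcription and translation and tested at 100 nM on custom-designed protein binding microarrays. The 8-mer values were recovered from published 9-mer scores, each equal to the lower of its two constituent 8-mer scores.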

PBM E-score, active:
GACACGTA 0.348
TAACATAA 0.327
GTTTACAA 0.343
TATTGACA 0.322
ACAAATGT ≥ 0.311
CTTGTCAC 0.322
ACGTGTAC 0.367
ATGTTATG 0.338
ATCTTGTA 0.375
TAATGTAA 0.315
ATGTAAAC 0.36
CACTTGTA 0.318
CTTGTACC 0.389
ACATGCCA 0.336
GCTTGTAA 0.384
TACAACAA 0.387
AACATGGA 0.325
ACAAGTAT 0.314
AGCATGTA ≥ 0.413
CATGTCAC 0.446
GCCTTGTA 0.321
ATTTACAA 0.361
AGTTGTCA 0.315
AACATGCG 0.356
AGGTTGTA ≥ 0.333
AGACATGA 0.341
TATGACAA 0.314
ACATGTTC 0.455
TGACATCA ≥ 0.333
TAATTACA 0.335
ACATGTGC 0.351
CATGTAAA 0.421
ACATGGAC 0.338
CCGTGTAC 0.411
CTCATGTA 0.377
CAATGTAA 0.312
CTTATGTA 0.345
AATGACAA 0.346
ATGTTAAT 0.352
AACATGTA ≥ 0.48
AACACAAT ≥ 0.319
ACATAACA 0.332
ATAAACAT 0.321
GTTACATA 0.365
ATACATTC ≥ 0.314

PBM E-score, inactive:
CTCAGCGA -0.115
ATCATAAT 0.167
GTACTAAA 0.229
ATGGTATC 0.109
CTAACATA 0.28
AAACATTG 0.183
ATGAGCGA -0.0133
CCAAAAAG -0.00726
AGTTACCA 0.113
ACCCCGAA -0.106
AACCGGGA -0.0571
CACGCACA 0.0915
ACGACAAT 0.186
TGGGGGAA -0.237
GTGGCTTA -0.0913
CCTGTCTA 0.0989
GTTTAATA 0.23
ACCATGCT 0.14
CGACTATC -0.0393
ACAGTTTC 0.0345
GTCGTATA 0.165
CCATATAA 0.0843
CTAGAAAA 0.0157
CTGTCAAA 0.164
ATCCCATC -0.00982
ACGTATTG 0.151
ATTGTTTC 0.143
AAATCTAA 0.0434
GATTGTAC 0.235
CCCATGCA -0.119
AGACCCGA -0.108
CGTCTGCC -0.188
CCCACGAG -0.148
AATCATGA 0.164
AAATGTAC 0.279
ACACAGCT 0.109
CCACTCGG -0.158
CTAACATC 0.208
ACCCGATC -0.0489
AGTGAATG 0.0689
AAGTAGTA 0.186
AATGTTGG 0.115
GCATAATA 0.169
GGCGAGTA -0.0986
GTACAGAA 0.136
CAACATGG 0.295
AACATGCC 0.302
CGGTGAAA -0.001
GCGCCCTA -0.273
ATACGATA 0.186
CAATACAA 0.261
GCCTGTAC 0.164
TGCGACAA 0.148
GAGTTACA 0.215
ACAACGTA 0.255
AACAACTG 0.208
AGGCCGTA -0.041
AAATGCAT 0.0673
CACATGAG 0.0472
ACAGTACT 0.18
CCGATGTA 0.159
CCGAGTAG -0.0123
ACTACCAA 0.167
CTATGCTC 0.0374
ACACGAAG 0.174
CGCAGAAC -0.0278
CGCTTCAA -0.0124
CTGATTTA 0.138
AGGTAAAT 0.153
AAACTCGA 0.0205
GACACGTC 0.225
CAATGTTA 0.269
AAGACATT 0.0764
ACACGTCT 0.203
ATTATCGC 0.0263
GTATAAAA 0.116
TGGACACA 0.199
ACTTTCCT -0.143
AGATCGGC -0.152
AATGTACT 0.269
ATGACACC 0.266
ATAGACTA 0.115
ATGTAGTG 0.27
ATGTCCAG 0.2
CCGGGAGC -0.282
ACAAGTGG 0.205
CCGTTTTC -0.0987
AAACACGC 0.248
GAGGTACC -0.137
ACCTTGTC 0.306
CATAGCCG -0.0066
GTATAAGA 0.112
GCAGAAGA -0.113
GGTCCGAC -0.0703
GTACCGTA 0.0122
CACTCTTC 0.0141
CAAACACC 0.126
AGTCGAAA 0.0145
CTCGTGGC -0.127
CCAACAAC 0.178
AGTCACAG 0.0714
ATGTTTCC 0.236
ACATGCAG 0.294
GCAGTCGA -0.135
TACACGCA 0.29
AACGAATG 0.00089
ATAACAAA 0.205
AAAATGTT 0.249
ACGAGTGC 0.0719
CTATACAG 0.0968
ATAACCGC 0.0257
AGCGGTTA -0.0759
AAGTTATG 0.185
AACAAAAT 0.209
TATTCTCA 0.0911
CACAACAC 0.265
CCATGACA 0.137
ACTTGTCC 0.237
AGATCGGA 0.0416
AGTTTTCC -0.0223
AACATCTG 0.22
CCGCTTTA -0.0283
TACAAAAA 0.255
AGGTTATA 0.0929
ATCTAGTG 0.0489
CAACATAC 0.302
AAACTACC 0.168
AGGCGTCG -0.157
CACATACA 0.232
AACACCTA 0.183
CTAACGAG 0.0026
CTGTCAAG -0.017
GAAAGCAC 0.0573
AGCCGTTC -0.195
CCCGATCC -0.127
AAAGGTGC -0.0982
CCGTTCTC -0.0675
AATCTTAG -0.0734
AAATACAG 0.132
GGTAGACA 0.117
GACCGCAC -0.162
CACCTTGC 0.00581
AATGTTAA 0.291
ACGCTGTC 0.0456
CAGCTCAA -0.125
ACATGGTC 0.285
ATATATGG 0.127
AGGACAAG 0.254
AAAGTATT 0.131
TATGTTGA 0.288
CACTGCCC -0.0974
CGGTCTGA -0.0584
ATAAGGAA 0.0175
AATGTCCC 0.0508
CGCTTTAC 0.0463
GCCCTAAC -0.104
AACTACCT 0.122
AGCTGGTG -0.0997
CATACACC 0.15
ATTGCCCG -0.0341
AGTATCAA 0.148
CACAGTAA 0.122
CTGGTACC 0.0519
AGATTTTA 0.0905
AGACAACC 0.201
CCCATGGA 0.021
ACCCAGGC -0.17
ATCGTGCA 0.127
GTGGTTGA 0.0698
CCGAAATC -0.0715
CTACATCC 0.189
ATGGGAAC 0.0233
GACAAGTC 0.236
CCCTGTCG -0.0227
GTGATTCA 0.0823
CATATGTC 0.277
CTGTCCCC -0.0725
GTATACTA 0.16
AAAACATT 0.252
CCGCGGCA -0.192
AATTACAC 0.299
GTTACAAA 0.285
CTGTCAGA 0.0887
ATCATCCG 0.0593
GAATTATA 0.109
ATCGGTAC 0.0373
